From PubChem BioAssay
A selection: hits, their analogues and other compounds. The true share with any hit is near 4.7%.
TRHR enhancer = TRH receptor (human) allosteric enhancement | P34981 | TRHR cells, fluo-8 calcium fluorescence, EC20 TRH enhancement | enhancement, % at 2 µM | 0.66% of 360,000 active | AID 493056; in the data active = enhancement above about 30%; also: 0% is about no effect
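TRHR-expressing cells loaded with fluo-8 calcium dye were read kinetically (ex 480/em 530) during compound addition, then stimulated with an EC20 of TRH (10 nM final). Enhancement of the Gq-mediated intracellular calcium response was scored.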
D1 antagonist = human D1 dopamine receptor antagonism; activity change, negative = inhibition, % at 10 µM; HEK293 TREx D1 cells, calcium flux, dopamine EC80; active compounds read low; AID 504652; 3.2% of 360,000 active; in the data active = activity change below about -30%; also: % is scaled to controls: 0 for no effect and ±100 for the full control effect
Target sequence (P21728 whole entry, looked up): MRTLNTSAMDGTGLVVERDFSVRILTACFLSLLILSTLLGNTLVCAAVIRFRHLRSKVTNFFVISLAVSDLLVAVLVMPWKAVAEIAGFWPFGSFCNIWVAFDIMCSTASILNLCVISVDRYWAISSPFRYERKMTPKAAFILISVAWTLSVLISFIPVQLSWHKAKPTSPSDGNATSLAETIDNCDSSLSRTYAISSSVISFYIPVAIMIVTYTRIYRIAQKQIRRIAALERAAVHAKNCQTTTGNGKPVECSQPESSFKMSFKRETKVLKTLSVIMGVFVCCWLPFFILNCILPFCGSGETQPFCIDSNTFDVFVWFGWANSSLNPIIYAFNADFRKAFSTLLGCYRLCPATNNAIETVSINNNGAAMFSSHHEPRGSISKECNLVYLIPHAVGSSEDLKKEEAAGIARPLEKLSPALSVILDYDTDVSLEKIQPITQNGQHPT
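Inducible Hek293 Trex D1 cells (tetracycline, overnight, 30 C). Calcium dye 30–90 min RT. Antagonist mode: EC80 dopamine added after 180 s compound read.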
TRHR ag = TRH receptor (human) agonism. TRHR cells, calcium flux fluo-8, FDSS agonist mode. activation, % at 2 µM. 0.18% of 360,000 active; also: 0% is about no effect
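Agonist-mode FDSS calcium read (Ex 480/Em 530, 1 s cycles) in 1536-well TRHR cells with fluo-8 dye, after 10-cycle baseline and 23 nL compound addition; TRH at EC20 (10 nM final) added afterwards for the enhancer phase.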
D1 agonist = human D1 receptor agonism; P21728; HEK293 T-REx D1 cells, calcium flux, agonist mode; activation, % at 2 µM; 1% of 360,000 active; also: 0% is about no effect
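Inducible HEK293 T-REx D1 cells, force-coupled to calcium signalling, were plated at 4000 cells/well with tetracycline and held overnight at 30 C. After no-wash calcium dye loading, compound-evoked calcium rise over 180 s flagged agonists.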
D1 PAM = human D1 dopamine receptor positive modulation | P21728 | HEK293 TREx D1 cells, calcium flux, dopamine EC20 potentiation | potentiation, % at 10 µM | 0.036% of 360,000 active | AID 504651; in the data active = potentiation above about 30%; also: 0% is about no effect
The depositor's hits bear a star; / = not tested or not shown. Rule as the data show it, unless noted: active = activation above about 30%; inactive = the rest.

SMILES	TRHR enhancer	D1 antagonist	TRHR ag	D1 agonist	D1 PAM
COc1ccc(N(CC(=O)N/N=C/c2ccc(-c3ccc([N+](=O)[O-])cc3)o2)S(=O)(=O)c2ccc(C)cc2)cc1	-1	8	3	73*	-10
FC(F)(F)c1cccc(Nc2nc3nonc3nc2Nc2ccc(Cl)cc2)c1	-9	-48*	6	51*	-5
COC(=O)CSc1cccc2c1C(=O)CC2c1ccccc1 (stereo unspecified)	-6	-33*	-1	7	-5
CC(C)NS(=O)(=O)c1ccc(OCC(=O)Nc2cccc(F)c2)cc1	32*	-11	-1	2	-6
CN(C1CCS(=O)(=O)C1)S(=O)(=O)c1ccccc1 (stereo unspecified)	30*	-29	-1	0	-1
O=[N+]([O-])c1cccc(CP(=O)(c2ccccc2)c2ccccc2)c1	1	-2	-4	0	-4
CC(Sc1nnc(-c2ccco2)n1C)C(=O)N1C(C)CCCC1C (stereo unspecified)	4	-41*	0	5	-4
CSc1ccc(CN2CCN(C(=O)c3ccc([N+](=O)[O-])cc3)CC2)cc1	-11	-60*	0	9	-10
CCOC(=O)C1=C(N)Oc2c(oc(CO)cc2=O)C1c1ccc(Cl)cc1 (stereo unspecified)	-2	11	1	0	2
Cc1ccc(OCCn2c(Br)nc3c2c(=O)n(C)c(=O)n3C)cc1	1	-33*	1	13	-6
Cc1ccc[n+](CC(=O)Nc2c(Cl)cc(Cl)cc2Cl)c1	0	20	-1	1	-3
CCC(=O)N1c2ccc(S(=O)(=O)CCC(=O)Nc3ccc(Br)c(C)c3)cc2CC1C (stereo unspecified)	-3	-6	-1	9	-1
Cc1ccc(-c2nnn(C/C(N)=N/O)n2)cc1	36*	-39*	4	6	-2
CCc1ccc(CNC(=O)c2sc3ncnc(N(C)C4CCCCC4)c3c2C)cc1	0	-11	0	3	1
CC(=Nc1ccccc1O)c1sc2ccccc2c1O	6	-25	16	48*	-4
COc1cc(OC)c(OC)cc1/C=C/c1nc2cc3ccccc3cc2c(=O)n1-c1ccc(F)cc1F	-2	10	10	42*	2
CCN(CC)c1ccc([N+](=O)[O-])cc1/C=N/NC(=O)CC#N	29	-23	1	4	-3
Cc1ccc(C(=O)CSc2nc3ccccc3c(=O)[nH]2)cc1	4	-30*	0	0	-2
C=CCn1c(SCC(=O)/C(C#N)=C(\C)N)nnc1C1CCCCC1	9	-75*	0	2	-8
Cc1ccc2nc(-c3ccc(Cl)c(NC(=O)COc4cccc(C)c4C)c3)oc2c1	2	7	-1	-1	-4
O=C(C1CC(=O)N(c2ccc(Cl)cc2)C1)N1CCC(c2nc3ccccc3[nH]2)CC1 (stereo unspecified)	-5	-2	0	1	7
CCOc1cc(C#N)c(-n2nnc3c(sc4nc(C)cc(C)c43)c2=O)cc1OCC	0	-4	14	0	2
CCc1cccc(C)c1NC(=O)C(NS(=O)(=O)c1ccc2c(c1)CCC(=O)N2)c1ccccc1 (stereo unspecified)	-7	7	0	-1	8
O=C(Nc1cccc([N+](=O)[O-])c1)c1ccc(-c2ccccc2)cc1	8	-59*	1	15	-8
COc1cccc(C(=O)NCC(=O)NCc2cc(=O)n(C)c(=O)n2C)c1	0	-36*	0	6	-4
SMILES	TRHR enhancer	D1 antagonist	TRHR ag	D1 agonist	D1 PAM
CC(C)(C)c1ccc(-c2nc(N)nc(N)n2)cc1	4	0	-1	2	4
Cc1ccc2nc(N(CCCN(C)C)C(=O)c3ccc4c(c3)CCCC4)sc2c1	-2	-7	0	21	-5
Cc1ccc2c(c1)C(c1ccccc1)N(C(=O)COc1ccc(Cl)cc1Cl)CC(=O)N2 (stereo unspecified)	6	7	0	8	2
O=C(CN1CCN(Cc2ccc(F)cc2Cl)S1(=O)=O)Nc1ccc(F)cc1	-1	-20	-1	48*	-3
Cc1ccccc1NCN1C(=O)C2CCC(C)(C1=O)C2(C)C (stereo unspecified)	-3	22	-1	8	0
Cc1ccccc1C(=O)NC1CC2CCCC(C1)N2Cc1ccccc1 (stereo unspecified)	3	-15	0	1	-8
COc1ccccc1CNC(=O)CSc1ncc2c(n1)-c1cc(Cl)ccc1N(Cc1ccccc1)S2(=O)=O	-6	-7	1	3	-5
O=C1/C(=C\c2c(NCCOCCO)nc3ccccn3c2=O)SC(=S)N1Cc1ccco1	1	7	33*	138*	-3
Cc1ccccc1CN1C(=O)c2ccccc2Sc2ccc(C(=O)OCc3ccco3)cc21	1	14	1	7	1
CCC(C(=O)NCCc1cc(OC)ccc1OC)n1nc(C)c2sc3ccccc3c2c1=O (stereo unspecified)	-1	-7	0	1	1
COc1ccc(Cl)cc1S(=O)(=O)N1CCC(C(=O)N2CCOCC2)CC1	8	11	1	1	-4
O=C(Nc1cnn(Cc2ccc(Cl)cc2Cl)c1)c1noc2c1CCc1ccccc1-2	5	6	35*	2	-2
CCc1ccc(NC(=O)c2cc3c(=O)n(Cc4cccs4)ccc3nc2C)cc1	12	0	0	21	-4
CCc1ccc(C2c3c(oc4ccc(F)cc4c3=O)C(=O)N2c2nc(C)c(C(=O)OC)s2)cc1 (stereo unspecified)	4	-69*	1	0	-10
CNC(=S)N1CCC(Cc2ccccc2)CC1	1	1	0	0	1
COc1ccc(-c2ccc(CNCCCSc3nnnn3C)o2)cc1Cl	-4	-5	1	37*	-1
CCOC(=O)c1ccc(NC(=O)c2c(O)c3ccccc3n(C)c2=O)cc1	9	-73*	0	-1	-4
O=C(C1=C(O)C(=O)N(CCN2CCOCC2)C1c1cccc(Br)c1)c1cccs1 (stereo unspecified)	1	-6	-3	4	2
CCN(CC)S(=O)(=O)c1cc(C(=O)Nc2ccccc2C(=O)O)ccc1OC	39*	-1	-1	0	3
O=C(O)c1ccc(N/N=C/C=C/c2ccc([N+](=O)[O-])o2)cc1	8	-5	27	56*	1
CO/N=C(/C(=O)N[C@@H]1C(=O)N2C(C(=O)O)=CCS[C@H]12)c1cnc(N)s1	-2	-7	0	3	-2
CC(Nc1ccc2ccccc2c1)C(=O)N/N=C/c1ccncc1 (stereo unspecified)	-4	-2	-1	1	-2
CC(=O)CSc1nc(N(C)C)nc(N(C)C)n1	2	/	0	-2	-4
C=CCn1c(=S)[nH]c2cc(C(=O)Nc3ccc(F)cc3)ccc2c1=O	-2	-11	5	19	-3
N=c1c2c(-c3ccccc3)c(-c3ccccc3)n(Cc3ccccc3)c2ncn1CCCn1ccnc1	-3	-10	5	118*	2
CCOc1ccc(NC(=O)CN(C)C(=O)C2CC2C)cc1OCC (stereo unspecified)	5	2	0	3	-4
